Values without a mark were called inactive. The list shows a part of the results. Activity calls are given as the source filed them. Rule as the data show it, unless noted: active = inhibition above about 25%; inactive = the rest.
Key:
[1] = reduced OD of T4-infected AddAB+ E. coli – absorbance, E. coli V3065, T4 phage, triplicate, AddAB inhibitor project, confirmation (AID 488942;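 active = mean inhibition above a set limit taken from the earlier primary screen, cut at about 13% in these data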;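 also: higher means less bacterial growth since AddAB block lets phage replicate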); conditions: E. coli V3065 expressing H. pylori AddAB, at 11.9 µM, stronger effect = higher value, T4 phage with gene 2 nonsense mutations
[2] = reduced OD of phage-infected RecBCD+ V66 E. coli – absorbance, mutant T4 phage, counter-screen for AddAB inhibitor project (AID 488955;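 active = mean inhibition above the mean of solvent-only control wells plus 3 SD, cut at about 4% in these data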;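 also: optical density read after an 18 h incubation at 37 °C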); conditions: OD growth, at 11.9 µM, stronger effect = higher value
[3] = bacterial growth inhibitors – absorbance, counter-screen for AddAB inhibitor project, confirmation (AID 488956); conditions: bacterial viability, absorbance (AddAB counterscreen); at 11.9 µM; stronger effect = higher value
[4] = target: Nuclear receptor coactivator 3 (Homo sapiens) (UniProt Q9Y6Q9); assay: NCOA3 GAL4-fusion reporter inhibition – cell-based, luminescence, quadruplicate, confirmation (AID 588792;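 active = mean inhibition over 43.08%, the solvent-only control mean plus 3 SD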;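 also: 0% = DMSO treated cells and 100% = gossypol at 36 µM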); conditions: HEK293 GAL4-SRC3 luciferase reporter, at 3.6 µM, stronger effect = higher value
[5] = test system: transactivating tegument protein VP16 (Human herpesvirus 1), Gal4-VP16 luciferase reporter; assay: repression of VP16-driven luciferase reporter – cell-based, luminescence, high throughput, counter-screen for SRC3 inhibitor project (AID 588794; in the data active = inhibition above about 30%); conditions: mammalian cells, at 3.6 µM, stronger effect = higher value
[6] = target: Nuclear receptor coactivator 1 (Homo sapiens) (UniProt Q15788); assay: NCOA1 GAL4-fusion reporter inhibition – cell-based, luminescence, quadruplicate, confirmation (AID 588820;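 active = mean inhibition above 46.68%, the untreated control wells mean plus 3 SD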;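 also: 0% = DMSO wells and 100% = gossypol 36 µM treated wells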); conditions: HEK293 GAL4-SRC1 luciferase reporter, at 3.6 µM, stronger effect = higher value
[7] = repression of VP16-driven luciferase reporter – cell-based, luminescence, high throughput, counter-screen for SRC1 inhibitor project (AID 588824); conditions: cell-based VP16 transactivation luciferase luminescence; at 3.6 µM; stronger effect = higher value
[8] = reduced OD of V66 E. coli with T4 gene 2 phage – absorbance, RecBCD inhibitor project, confirmation (AID 651982;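 active = mean inhibition over triplicates exceeding the hit threshold derived in the original primary screen, cut at about 11% in these data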); conditions: E. coli V66 + T4 2- phage, growth OD; at 11.9 µM; stronger effect = higher value
[9] = bacterial growth inhibition – absorbance, high throughput, counter-screen for RecBCD inhibitor project (AID 651983; in the data active = inhibition above about 20%;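 also: E. coli strain V66 grown with compound alone and no phage infection; 0% = bacteria with DMSO vehicle only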); conditions: E. coli viability, absorbance (OD) growth; at 11.9 µM; stronger effect = higher value
[10] = reduced optical density, T4-challenged addAB+ bacteria – absorbance, E. coli V3065, T4 phage, counter-screen for RecBCD inhibitor project, confirmation (AID 651984;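 active = mean inhibition above the solvent-only control wells' mean plus 3 SD, cut at about 22% in these data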;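 also: higher means less bacterial growth from phage killing when AddAB is blocked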); conditions: E. coli expressing H. pylori AddAB + T4 phage, OD growth; at 11.9 µM; stronger effect = higher value; gene 2 mutant T4, recBCD-deleted host
[11] = target: Platelet-activating factor acetylhydrolase IB subunit alpha1 (Homo sapiens) (UniProt Q15102); assay: inhibition of PAF acetylhydrolase 1B subunit 3 – biochemical, fluorescence polarization, human, confirmation (AID 493032;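 active = average inhibition over triplicate runs above the hit cutoff set in the earlier primary screen, cut at about 25% in these data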;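 also: 0% = enzyme with DMSO and 100% = wells lacking PAFAH1B3 protein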); conditions: recombinant PAFAH1B3, FP-Rh activity-based probe, at 3.39 µM, stronger effect = higher value
[12] = target: Serine protease HTRA1 (Homo sapiens) (UniProt Q92743); assay: confirming inhibition of human HTRA1 – biochemical, fluorescence polarization, confirmation (AID 540248;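 active = mean inhibition over three repeats above a set limit taken from the earlier primary screen, cut at about 37% in these data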;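 also: 0% = HTRA1 with DMSO and 100% = wells lacking HTRA1; inhibitors block probe binding so polarization drops and inhibition rises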); conditions: recombinant HTRA1, FP-rhodamine activity-based probe, at 5.96 µM, stronger effect = higher value
[13] = target: Toll-like receptor 9 (Homo sapiens) (UniProt Q9NR96); assay: disruptors of TLR9 binding to MyD88 – cell-based, CHO, BLA complementation, fluorescence, triplicate, confirmation (AID 540250;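 active = mean inhibition across three repeats above about 21% taken from the earlier screen, limit read from the data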;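 also: blue over green emission ratio reports constitutive TLR9 MyD88 association via BLA complementation; 0% = DMSO vehicle wells and 100% = clavulanate BLA inhibitor wells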); conditions: CCF4 FRET ratio, at 4.98 µM, stronger effect = higher value
[14] = BLA reporter readout interference – cell-based, fluorescence, artefact control for TLR9-MyD88 binding inhibitor project (AID 540251;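 active = mean inhibition above a 50% cutoff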;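 also: counterscreen of TLR9-MyD88 hits on CMV-driven BLA in CHO-K1 cells; 0% = DMSO alone and 100% = clavulanate blocking BLA; higher means less blue over green ratio so more BLA blockade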); conditions: CHO-BLA cells, CCF4 FRET ratio, at 4.98 µM, stronger effect = higher value
[15] = CHO cell viability loss – luminescence, single concentration, cytotoxicity control for TLR9-MyD88 binding inhibitor project (AID 588336; in the data active = inhibition above about 11%); conditions: TLR9-MyD88 CHO cells cytotoxicity, at 4.98 µM, stronger effect = higher value
[16] = target: Galanin receptor type 2 (Homo sapiens) (UniProt O43603); assay: blockers of human galanin receptor 2 – cell-based, confirmation (AID 866; in the data active = inhibition above about 27%;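 also: cells stimulated with galanin at about its EC80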); conditions: GALR2-expressing cells, antagonist mode, at 4 µM, stronger effect = higher value
[17] = nonspecific BLA reporter inhibition – CHO NFAT-bla cells, FRET readout, counter-screen for GALR2 antagonist project, confirmation (AID 867;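 active = inhibition above the mean inhibition across tested compounds plus 3 SD, cut at about 27% in these data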;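 also: 0% = 500 nM thapsigargin stimulated wells and 100% = unstimulated BSA only wells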); conditions: beta-lactamase FRET, thapsigargin-stimulated, at 4.2 µM, stronger effect = higher value
[18] = target: Receptor-interacting serine/threonine-protein kinase 2 (Homo sapiens) (UniProt O43353); assay: inhibitors of RIPK2 association with NOD2 – fluorescence, CHO cells, BLA complementation, triplicate, confirmation (AID 624370;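 active = mean inhibition across replicates above a set limit taken from the earlier primary screen, cut at about 21% in these data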;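 also: 0% = DMSO-only wells and the high end = clavulanate BLA-blocked wells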); conditions: CCF4 FRET, at 4.98 µM, stronger effect = higher value
[19] = BLA reporter readout interference – cell-based, CHO-K1 CMV-bla, CCF4 FRET, fluorescence, artefact control for NOD2-RIPK2 interaction inhibitor project, confirmation (AID 624371;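 active = mean inhibition above the low-control mean inhibition plus three low-control SD, cut at about 11% in these data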;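 also: 0% = DMSO only wells and 100% = clavulanate high control wells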); conditions: CCF4 FRET ratio, counterscreen, at 4.98 µM, stronger effect = higher value
[20] = test system: transactivating tegument protein VP16 (Human herpesvirus 1); assay: compounds suppressing VP16-driven luciferase signal – cell-based, luminescence, single concentration, counter-screen for SRC2 inhibitor project (AID 652007; in the data active = inhibition above about 36%); conditions: cell-based VP16 transactivation luciferase reporter, at 8.9 µM, stronger effect = higher value
[21] = target: Nuclear receptor coactivator 2 (Homo sapiens) (UniProt Q15596); assay: inhibition of GAL4-SRC2 driven luciferase expression – cell-based, luminescence, HEK293, triplicate, confirmation (AID 652008;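 active = mean inhibition above 46.5%, the solvent-only control mean plus 3 SD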;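 also: 0% = DMSO-treated cells and 100% = Gossypol at 36 µM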); conditions: HEK293 GAL4-SRC2 luciferase reporter, at 8.9 µM, stronger effect = higher value
[22] = target: (Lyso)-N-acylphosphatidylethanolamine lipase (Mus musculus) (UniProt Q8VD66); assay: mouse ABHD4 hydrolase blockers, triplicate – biochemical, fluorescence polarization, confirmation (AID 720658;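 active = mean inhibition across replicates above the hit cutoff set in the primary screen, cut at about 30% in these data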;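 also: 0% = wild-type ABHD4 with DMSO and 100% = catalytically dead S159A mutant with DMSO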); conditions: purified mABHD4, FP-Rh probe fluorescence polarization; at 8.92 µM; stronger effect = higher value
[23] = StAR promoter reporter inhibitors, counter-screen for LRH-1 inverse agonist project, cell-based, luminescence, high throughput (AID 651611; in the data active = inhibition above about 28%); conditions: StAR promoter luciferase reporter counterscreen, at 3.6 µM, stronger effect = higher value
[24] = target: Nuclear receptor subfamily 5 group A member 2 (Homo sapiens) (UniProt O00482); assay: NR5A2 activity suppression in reporter cells – cell-based, luminescence, confirmation (AID 651613; in the data active = inhibition above about 42%;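 also: HEK293T cells co-transfected with LRH-1 and StAR promoter luciferase reporter; 0% = vehicle wells and 100% = parental cells lacking receptor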); conditions: cell-based LRH-1 luciferase reporter, inverse agonism; at 3.6 µM; stronger effect = higher value
[25] = target: Steroidogenic factor 1 (Homo sapiens) (UniProt Q13285); assay: inverse agonism at SF1 nuclear receptor – cell-based, luminescence, high throughput, counter-screen for LRH-1 inverse agonist project (AID 651614; in the data active = inhibition above about 44%;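 also: cells cotransfected with StAR promoter reporter and SF1 expression vector; 0% = vehicle on cells with receptor and 100% = vehicle on cells lacking receptor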); conditions: cell-based SF1 luciferase reporter, at 3.6 µM, stronger effect = higher value
[26] = compounds suppressing VP16-driven luciferase signal – cell-based, luminescence, high throughput, counter-screen for LRH-1 inverse agonist project (AID 651615; in the data active = inhibition above about 33%); conditions: Gal4-VP16 luciferase reporter cells, at 3.6 µM, stronger effect = higher value
[27] = BSA probe fluorescence interference – biochemical, TAMRA-labeled BSA, counter-screen for TCR-CD3 interaction inhibitor project (AID 652035; in the data active = inhibition above about 23%;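 also: 0% = buffer low control and 100% = reference high control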); conditions: TAMRA-labeled BSA probe fluorescence counterscreen; at 9.4 µM; stronger effect = higher value
[28] = test system: T-cell receptor (TCR)-CD3 interaction, human; assay: blockers of TCR binding to CD3 – biochemical, fluorescence, TAMRA-labeled TCR probe, confirmation (AID 652036; in the data active = inhibition above about 19%); conditions: TAMRA-labeled TCR probe fluorescence binding assay; at 9.4 µM; stronger effect = higher value
[29] = VP16-driven transactivation reporter suppression – cell-based, luminescence, HEK293, counter-screen for COUP-TFII antagonist project (AID 687007; in the data active = inhibition above about 13%); conditions: HEK293 Gal4-VP16 luciferase reporter, at 8.5 µM, stronger effect = higher value
[30] = target: COUP transcription factor 2 (Homo sapiens) (UniProt P24468); assay: retest of COUP-TFII reporter suppressors – cell-based, luciferase reporter, HEK293, triplicate, confirmation (AID 687008;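 active = mean inhibition over three repeats above a set limit taken from the earlier primary screen, cut at about 38% in these data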;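 also: 100% = cells given the luciferase reporter alone without the COUP-TF2 vector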); conditions: HEK293 NGFI-A luciferase reporter, luminescence; at 8.5 µM; stronger effect = higher value

Receptor-interacting serine/threonine-protein kinase 2 (Homo sapiens), sequence (O43353 whole entry, looked up): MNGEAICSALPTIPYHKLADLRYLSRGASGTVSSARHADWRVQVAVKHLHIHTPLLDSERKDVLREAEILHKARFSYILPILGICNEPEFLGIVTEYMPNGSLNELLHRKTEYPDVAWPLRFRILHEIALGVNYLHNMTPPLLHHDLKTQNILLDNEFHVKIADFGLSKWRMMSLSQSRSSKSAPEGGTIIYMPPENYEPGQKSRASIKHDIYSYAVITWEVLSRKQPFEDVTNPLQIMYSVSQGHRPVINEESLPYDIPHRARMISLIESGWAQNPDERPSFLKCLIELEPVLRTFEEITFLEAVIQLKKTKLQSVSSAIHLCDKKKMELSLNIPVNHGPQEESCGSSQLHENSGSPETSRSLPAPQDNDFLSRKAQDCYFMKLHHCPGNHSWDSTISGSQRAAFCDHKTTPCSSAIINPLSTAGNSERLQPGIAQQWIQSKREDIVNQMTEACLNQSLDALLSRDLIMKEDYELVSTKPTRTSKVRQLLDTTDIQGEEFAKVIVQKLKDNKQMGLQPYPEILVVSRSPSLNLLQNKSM
Nuclear receptor coactivator 3 (Homo sapiens), sequence (Q9Y6Q9 whole entry, looked up, the tested form may be a part): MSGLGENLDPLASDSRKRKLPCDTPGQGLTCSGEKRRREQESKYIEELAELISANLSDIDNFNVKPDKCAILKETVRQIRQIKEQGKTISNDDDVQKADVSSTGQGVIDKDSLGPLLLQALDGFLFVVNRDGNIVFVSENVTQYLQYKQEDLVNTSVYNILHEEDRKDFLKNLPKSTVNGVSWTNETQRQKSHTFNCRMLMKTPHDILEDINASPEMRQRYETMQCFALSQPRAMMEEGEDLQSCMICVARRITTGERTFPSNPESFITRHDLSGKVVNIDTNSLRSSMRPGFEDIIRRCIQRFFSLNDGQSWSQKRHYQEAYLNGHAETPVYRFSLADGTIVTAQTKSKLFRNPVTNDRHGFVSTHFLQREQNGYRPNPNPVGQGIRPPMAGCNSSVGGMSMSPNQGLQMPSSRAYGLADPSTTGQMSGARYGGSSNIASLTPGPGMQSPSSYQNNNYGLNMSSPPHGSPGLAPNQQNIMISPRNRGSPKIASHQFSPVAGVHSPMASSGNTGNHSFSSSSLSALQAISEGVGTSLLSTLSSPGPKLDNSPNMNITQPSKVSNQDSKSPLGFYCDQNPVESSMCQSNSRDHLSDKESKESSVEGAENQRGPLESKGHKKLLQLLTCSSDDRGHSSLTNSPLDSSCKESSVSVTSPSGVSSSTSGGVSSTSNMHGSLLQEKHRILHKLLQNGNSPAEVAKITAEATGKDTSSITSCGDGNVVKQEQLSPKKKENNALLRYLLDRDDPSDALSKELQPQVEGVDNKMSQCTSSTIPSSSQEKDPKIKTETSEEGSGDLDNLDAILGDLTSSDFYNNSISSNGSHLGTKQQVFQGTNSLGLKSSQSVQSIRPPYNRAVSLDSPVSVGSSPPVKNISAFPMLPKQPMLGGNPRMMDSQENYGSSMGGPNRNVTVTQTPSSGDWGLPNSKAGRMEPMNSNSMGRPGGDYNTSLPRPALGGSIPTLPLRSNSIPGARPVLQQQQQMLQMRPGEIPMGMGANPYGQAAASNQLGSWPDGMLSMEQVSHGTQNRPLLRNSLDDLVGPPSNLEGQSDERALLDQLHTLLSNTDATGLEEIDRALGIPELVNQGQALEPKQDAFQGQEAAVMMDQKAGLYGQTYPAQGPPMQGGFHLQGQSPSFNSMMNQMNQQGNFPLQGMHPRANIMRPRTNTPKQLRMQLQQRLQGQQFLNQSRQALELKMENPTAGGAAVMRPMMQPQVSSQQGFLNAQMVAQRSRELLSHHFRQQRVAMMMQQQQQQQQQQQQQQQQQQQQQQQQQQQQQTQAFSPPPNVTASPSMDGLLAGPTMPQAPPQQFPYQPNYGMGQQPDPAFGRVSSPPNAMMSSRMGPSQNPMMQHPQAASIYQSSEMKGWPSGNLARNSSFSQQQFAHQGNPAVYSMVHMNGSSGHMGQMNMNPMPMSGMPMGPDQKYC
Toll-like receptor 9 (Homo sapiens), sequence (Q9NR96 whole entry, looked up): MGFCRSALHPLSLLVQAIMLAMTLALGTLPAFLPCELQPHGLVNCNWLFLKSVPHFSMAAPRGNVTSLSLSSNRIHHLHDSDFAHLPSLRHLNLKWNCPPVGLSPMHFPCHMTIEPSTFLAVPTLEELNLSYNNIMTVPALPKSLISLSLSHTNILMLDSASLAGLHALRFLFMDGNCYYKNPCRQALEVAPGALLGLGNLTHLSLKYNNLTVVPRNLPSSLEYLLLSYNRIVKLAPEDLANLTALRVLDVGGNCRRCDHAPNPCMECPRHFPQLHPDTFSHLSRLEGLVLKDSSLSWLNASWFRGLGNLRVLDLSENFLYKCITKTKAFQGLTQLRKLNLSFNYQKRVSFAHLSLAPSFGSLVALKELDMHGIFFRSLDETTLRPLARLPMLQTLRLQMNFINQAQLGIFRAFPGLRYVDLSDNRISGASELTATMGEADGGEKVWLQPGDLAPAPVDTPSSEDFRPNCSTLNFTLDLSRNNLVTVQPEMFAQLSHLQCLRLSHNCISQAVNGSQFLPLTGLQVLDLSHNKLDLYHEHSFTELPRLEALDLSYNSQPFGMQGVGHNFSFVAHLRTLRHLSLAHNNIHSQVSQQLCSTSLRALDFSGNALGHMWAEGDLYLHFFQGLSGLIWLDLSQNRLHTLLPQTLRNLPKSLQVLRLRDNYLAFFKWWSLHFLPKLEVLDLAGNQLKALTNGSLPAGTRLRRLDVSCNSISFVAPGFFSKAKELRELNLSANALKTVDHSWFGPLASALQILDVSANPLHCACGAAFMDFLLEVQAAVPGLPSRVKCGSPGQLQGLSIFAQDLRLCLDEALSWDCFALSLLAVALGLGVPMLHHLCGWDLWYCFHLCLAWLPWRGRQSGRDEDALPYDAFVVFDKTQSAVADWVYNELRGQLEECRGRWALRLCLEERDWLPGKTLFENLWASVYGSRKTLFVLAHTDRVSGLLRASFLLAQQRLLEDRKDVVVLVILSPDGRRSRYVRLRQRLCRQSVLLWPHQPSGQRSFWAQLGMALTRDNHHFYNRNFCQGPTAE
Nuclear receptor coactivator 1 (Homo sapiens), sequence (Q15788 whole entry, looked up, the tested form may be a part): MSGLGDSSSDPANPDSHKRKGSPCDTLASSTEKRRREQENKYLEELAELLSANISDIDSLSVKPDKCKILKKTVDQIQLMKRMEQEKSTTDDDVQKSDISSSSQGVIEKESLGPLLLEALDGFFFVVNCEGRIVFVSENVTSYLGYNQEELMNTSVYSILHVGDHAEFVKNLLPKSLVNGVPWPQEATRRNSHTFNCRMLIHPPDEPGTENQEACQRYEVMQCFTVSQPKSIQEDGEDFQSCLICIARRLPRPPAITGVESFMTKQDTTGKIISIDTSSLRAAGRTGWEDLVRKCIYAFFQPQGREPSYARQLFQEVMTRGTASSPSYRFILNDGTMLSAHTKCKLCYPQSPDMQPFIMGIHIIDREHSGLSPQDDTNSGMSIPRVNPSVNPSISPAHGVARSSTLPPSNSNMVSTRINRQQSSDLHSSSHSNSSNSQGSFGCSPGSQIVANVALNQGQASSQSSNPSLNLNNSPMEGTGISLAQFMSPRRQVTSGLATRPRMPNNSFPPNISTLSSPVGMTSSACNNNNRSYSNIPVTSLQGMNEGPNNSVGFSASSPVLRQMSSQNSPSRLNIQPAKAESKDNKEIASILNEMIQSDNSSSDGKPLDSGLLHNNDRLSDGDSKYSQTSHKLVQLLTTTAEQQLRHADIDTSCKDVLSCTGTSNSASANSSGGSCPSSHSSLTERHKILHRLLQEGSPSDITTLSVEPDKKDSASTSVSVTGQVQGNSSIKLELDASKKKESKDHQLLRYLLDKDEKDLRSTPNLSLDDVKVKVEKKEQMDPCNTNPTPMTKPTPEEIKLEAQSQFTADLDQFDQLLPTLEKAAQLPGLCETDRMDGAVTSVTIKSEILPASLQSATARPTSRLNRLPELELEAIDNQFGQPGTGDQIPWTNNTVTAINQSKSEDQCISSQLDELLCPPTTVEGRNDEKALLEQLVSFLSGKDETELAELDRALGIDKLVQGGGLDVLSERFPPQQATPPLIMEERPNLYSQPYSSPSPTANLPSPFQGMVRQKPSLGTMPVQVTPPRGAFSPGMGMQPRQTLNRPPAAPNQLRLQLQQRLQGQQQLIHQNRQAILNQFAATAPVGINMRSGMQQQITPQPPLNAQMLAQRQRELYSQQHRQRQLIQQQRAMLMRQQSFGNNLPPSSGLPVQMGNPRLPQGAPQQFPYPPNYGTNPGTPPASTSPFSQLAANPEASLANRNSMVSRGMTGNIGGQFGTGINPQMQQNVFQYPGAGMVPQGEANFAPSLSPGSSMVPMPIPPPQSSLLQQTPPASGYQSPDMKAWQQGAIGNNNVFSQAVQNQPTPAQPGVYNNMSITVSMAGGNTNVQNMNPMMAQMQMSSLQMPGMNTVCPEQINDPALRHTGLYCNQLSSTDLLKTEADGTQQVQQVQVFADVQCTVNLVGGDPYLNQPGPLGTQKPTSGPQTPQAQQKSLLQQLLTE
Platelet-activating factor acetylhydrolase IB subunit alpha1 (Homo sapiens), sequence (Q15102 whole entry, looked up): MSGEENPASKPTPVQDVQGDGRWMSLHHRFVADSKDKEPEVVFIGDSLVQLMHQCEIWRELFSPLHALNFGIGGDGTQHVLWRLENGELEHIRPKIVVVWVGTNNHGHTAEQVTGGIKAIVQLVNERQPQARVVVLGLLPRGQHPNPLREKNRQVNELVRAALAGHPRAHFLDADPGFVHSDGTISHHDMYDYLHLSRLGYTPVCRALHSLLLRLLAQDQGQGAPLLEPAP
Galanin receptor type 2 (Homo sapiens), sequence (O43603 whole entry, looked up): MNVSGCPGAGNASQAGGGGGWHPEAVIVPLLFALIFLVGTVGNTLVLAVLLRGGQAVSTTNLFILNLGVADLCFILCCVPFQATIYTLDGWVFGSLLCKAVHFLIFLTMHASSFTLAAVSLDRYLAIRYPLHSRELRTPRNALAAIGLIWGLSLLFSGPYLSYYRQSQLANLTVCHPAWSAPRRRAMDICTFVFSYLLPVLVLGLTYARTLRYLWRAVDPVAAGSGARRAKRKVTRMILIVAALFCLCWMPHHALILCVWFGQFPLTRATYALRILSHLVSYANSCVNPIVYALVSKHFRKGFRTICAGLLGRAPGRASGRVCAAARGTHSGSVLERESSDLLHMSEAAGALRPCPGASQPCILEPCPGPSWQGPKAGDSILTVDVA

CC1=C(C(=O)OCc2ccccc2)C(c2ccco2)n2ncnc2N1 (stereo not drawn)
inhibition [1]: 0.55%
inhibition [2]: 0.26%
inhibition [3]: -3.83%

Nc1nonc1-n1nnc(C(=O)N/N=C/c2cc(Br)ccc2O)c1CSC1=NCCS1
inhibition [1]: 14.2% (active)
inhibition [2]: 16% (active)
inhibition [3]: 9.73%
inhibition [4]: 42.7%
inhibition [5]: 34.5% (active)
inhibition [6]: 41%
inhibition [7]: 33.4% (active)
inhibition [8]: 6.91%
inhibition [9]: 9.92%
inhibition [10]: 10.8%

Cc1cccc(N=C2NC(=O)/C(=C/c3cn(C)c4ccccc34)S2)c1
inhibition [11]: 17.3%

O=[N+]([O-])c1ccc(N=Cc2c(O)ccc3ccccc23)cc1
inhibition [1]: -0.99%
inhibition [2]: -2.02%
inhibition [3]: -4.22%

O=C(N/N=C/c1ccc(O)c(O)c1)C1c2ccccc2Oc2ccccc21
inhibition [12]: 76.6% (active)

CC[C@H]1OC(=O)[C@H](C)[C@@H](O[C@H]2C[C@@](C)(OC)[C@@H](O)[C@H](C)O2)[C@H](C)[C@@H](O[C@@H]2O[C@H](C)C[C@H](N(C)C)[C@H]2O)[C@](C)(O)C[C@@H](C)[C@@H]2N[C@@H](COCCOC)O[C@H]([C@H]2C)[C@]1(C)O
inhibition [1]: 62.5% (active)
inhibition [2]: 41% (active)
inhibition [3]: 37.2% (active)
inhibition [8]: 33.9% (active)
inhibition [9]: 34.4% (active)
inhibition [10]: 42.6% (active)

CCN(CC)c1ccc(/C=N/Nc2nc(C)cc(C)n2)c(O)c1
inhibition [12]: 61.8% (active)

O=C1CCC(=O)N(O)CCCCCNC(=O)CCC(=O)N(O)CCCCCNC(=O)CCC(=O)N(O)CCCCCN1
inhibition [1]: 31% (active)
inhibition [2]: 24.5% (active)
inhibition [3]: 17.4%
inhibition [8]: 19.5% (active)
inhibition [9]: 25% (active)
inhibition [10]: 29.4% (active)

CC(=O)c1c(C)n([O-])c2ccccc2[n+]1=O
inhibition [1]: 100% (active)
inhibition [2]: 26.2% (active)
inhibition [3]: 89.7% (active)
inhibition [8]: 16.9% (active)
inhibition [9]: 21.4% (active)
inhibition [10]: 87.7% (active)

COc1ccc(C2=Nn3c(nnc3-c3ccccc3OC)SC2)cc1OC1CCCC1
inhibition [11]: 35.2% (active)

Cc1ccc(C(=O)/C=C/Nc2ccc(S(=O)(=O)Nc3onc(C)c3C)cc2)cc1
inhibition [1]: 2.14%
inhibition [2]: 3.94%
inhibition [3]: 2.93%

CSC(=S)N/N=C/c1c[nH]c2ccccc12
inhibition [1]: 24.2% (active)
inhibition [2]: 11.8% (active)
inhibition [3]: 29.5% (active)
inhibition [12]: 33.3%

O=C(NCC1CCCO1)C(C(=O)c1ccccc1)n1cc(Cl)ccc1=O (stereo not drawn)
inhibition [1]: -2.76%
inhibition [2]: -0.21%
inhibition [3]: -1.24%

CC(=O)N1CCN(c2ccc(NCc3ccc(C(C)C)cc3)cc2)CC1
inhibition [12]: 12.7%

C[N+](C)(C)CCNC(=O)c1cc[n+](Cc2ccccc2)c(/C=N/O)c1
inhibition [13]: 7.66%
inhibition [14]: 6.76%
inhibition [15]: -0.18%

Cc1cc(C)nc(SCc2ccccc2C#N)n1
inhibition [13]: 1.99%
inhibition [14]: 0.68%
inhibition [15]: 2.36%

Cc1cc(-c2csc(N)n2)c(C)n1-c1ccccc1
inhibition [12]: 28.5%

Oc1c(CN2CCN(c3ccc(F)cc3)CC2)cc(Cl)c2cccnc12
inhibition [12]: 50.9% (active)
inhibition [4]: 52.3% (active)
inhibition [5]: 42.8% (active)
inhibition [8]: 4.78%
inhibition [9]: 6.62%
inhibition [10]: 3.33%

COC(=O)Cc1cc(=O)oc2c(C)c(O)ccc12
inhibition [16]: 7.7%
inhibition [17]: 16.5%
inhibition [13]: 13.3%
inhibition [14]: 16.3%
inhibition [15]: -0.43%
inhibition [18]: 23.8% (active)
inhibition [19]: 28.6% (active)

O=C(CCN1C(=O)c2ccccc2C1=O)NNC(=O)c1ccc(Cl)cc1Cl
inhibition [13]: -3.93%
inhibition [14]: -2.36%
inhibition [15]: 1.44%

CCCN(CCC)C(=O)C1c2ccccc2Oc2ccccc21
inhibition [12]: -8.94%

COc1ccc(OC)c(N=Cc2c(O)[nH]c3ccccc23)c1
inhibition [13]: -1.61%
inhibition [14]: 1.7%
inhibition [15]: 19.8% (active)
inhibition [18]: 61.8% (active)
inhibition [19]: 59.3% (active)

Cc1cccc(CS(=O)(=O)c2ncc(Cl)c(C(=O)Nc3ccc(F)cc3)n2)c1
inhibition [13]: 38.1% (active)
inhibition [14]: 20.7%
inhibition [15]: 99.1% (active)
inhibition [18]: 82.9% (active)
inhibition [19]: 31.5% (active)
inhibition [20]: 69.8% (active)
inhibition [21]: 80.6% (active)

COc1ccccc1C1=Nc2cccc3cccc(c23)N1
inhibition [12]: 67.4% (active)
inhibition [22]: 60.5% (active)

COc1cccc2c1C(=O)c1c(O)c3c(c(O)c1C2=O)CC(O)(C(C)=NNC(=O)c1ccc(Cl)c(Cl)c1)CC3OC1CC(N)C(O)C(C)O1 (stereo not drawn)
inhibition [12]: 69.6% (active)
inhibition [23]: 72.7% (active)
inhibition [24]: 75.1% (active)
inhibition [25]: 94.8% (active)
inhibition [26]: 65.9% (active)
inhibition [27]: 159% (active)
inhibition [28]: 126% (active)
inhibition [29]: 41.2% (active)
inhibition [30]: 32.5%

CC(=O)Nc1ccc(S(=O)(=O)Nc2ccc(N3CCCCC3)cc2)cc1
inhibition [12]: 63.4% (active)
inhibition [4]: -3.95%
inhibition [5]: 0.96%
inhibition [6]: 4.11%
inhibition [7]: 2.83%
inhibition [20]: -15.4%
inhibition [21]: 14.9%

— PubChem BioAssay
